Test results from ChEMBL document CHEMBL1961873, “Compounds: GSK PKIS; Assays: Nanosyn kinase panel” (2012).

Tests used:
[1] = target: MAP/microtubule affinity-regulating kinase 3 (Homo sapiens) (UniProt P27448); settings: at 1 µM;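 note: reported values are averaged percent inhibition of MARK3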
[2] = target: T1, MAP/microtubule affinity-regulating kinase 4 (Homo sapiens) (UniProt Q96L34); settings: at 0.1 µM
T1 sequence (whole entry): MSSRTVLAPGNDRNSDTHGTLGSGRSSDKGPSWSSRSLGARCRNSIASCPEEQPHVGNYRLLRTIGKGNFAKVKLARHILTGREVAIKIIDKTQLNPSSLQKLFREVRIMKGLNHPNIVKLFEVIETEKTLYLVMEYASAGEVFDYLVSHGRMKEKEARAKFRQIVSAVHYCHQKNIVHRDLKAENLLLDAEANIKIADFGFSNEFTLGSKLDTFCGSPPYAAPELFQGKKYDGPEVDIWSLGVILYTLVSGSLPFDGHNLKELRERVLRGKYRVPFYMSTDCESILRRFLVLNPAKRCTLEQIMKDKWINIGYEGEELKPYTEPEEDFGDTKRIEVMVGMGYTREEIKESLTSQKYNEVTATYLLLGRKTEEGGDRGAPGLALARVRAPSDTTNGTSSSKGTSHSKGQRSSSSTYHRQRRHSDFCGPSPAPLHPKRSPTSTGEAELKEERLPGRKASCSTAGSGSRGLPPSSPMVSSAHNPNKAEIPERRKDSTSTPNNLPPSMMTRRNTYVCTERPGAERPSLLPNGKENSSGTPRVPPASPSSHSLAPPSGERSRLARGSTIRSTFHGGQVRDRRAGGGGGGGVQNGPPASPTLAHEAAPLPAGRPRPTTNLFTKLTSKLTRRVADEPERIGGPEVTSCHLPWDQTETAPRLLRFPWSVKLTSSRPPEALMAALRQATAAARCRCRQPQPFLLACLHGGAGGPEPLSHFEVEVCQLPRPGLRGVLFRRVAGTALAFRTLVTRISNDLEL

[3] = target: T1, MAP/microtubule affinity-regulating kinase 4 (Homo sapiens); settings: at 1 µM
[4] = target: Maternal embryonic leucine zipper kinase (Homo sapiens) (UniProt Q14680); settings: at 0.1 µM
Maternal embryonic leucine zipper kinase (Homo sapiens), sequence (Q14680 whole entry, looked up): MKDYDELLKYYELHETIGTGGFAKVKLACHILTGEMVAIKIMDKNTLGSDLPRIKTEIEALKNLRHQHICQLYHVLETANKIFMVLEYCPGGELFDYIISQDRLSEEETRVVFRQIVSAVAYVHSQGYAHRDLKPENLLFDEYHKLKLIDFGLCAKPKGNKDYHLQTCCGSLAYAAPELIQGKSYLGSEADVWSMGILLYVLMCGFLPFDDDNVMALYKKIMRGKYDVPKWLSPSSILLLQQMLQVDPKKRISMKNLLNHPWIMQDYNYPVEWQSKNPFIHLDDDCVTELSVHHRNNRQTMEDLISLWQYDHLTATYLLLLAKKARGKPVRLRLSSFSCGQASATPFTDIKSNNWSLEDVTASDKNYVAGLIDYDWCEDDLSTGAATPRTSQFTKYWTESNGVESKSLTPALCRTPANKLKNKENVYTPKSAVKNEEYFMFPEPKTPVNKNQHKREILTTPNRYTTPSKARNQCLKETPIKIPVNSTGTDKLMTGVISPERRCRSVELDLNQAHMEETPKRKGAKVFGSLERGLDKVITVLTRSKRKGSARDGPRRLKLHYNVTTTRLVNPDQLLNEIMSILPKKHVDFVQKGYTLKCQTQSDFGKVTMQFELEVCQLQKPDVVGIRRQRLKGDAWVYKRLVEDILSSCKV

[5] = target: Maternal embryonic leucine zipper kinase (Homo sapiens) (UniProt Q14680); settings: at 1 µM
[6] = target: MAP kinase-interacting serine/threonine-protein kinase 1 (Homo sapiens) (UniProt Q9BUB5); settings: at 0.1 µM
[7] = target: MAP kinase-interacting serine/threonine-protein kinase 1 (Homo sapiens) (UniProt Q9BUB5); settings: at 1 µM
[8] = target: MAP kinase-interacting serine/threonine-protein kinase 2 (Homo sapiens) (UniProt Q9HBH9); settings: at 0.1 µM
MAP kinase-interacting serine/threonine-protein kinase 2 (Homo sapiens), sequence (Q9HBH9 whole entry, looked up): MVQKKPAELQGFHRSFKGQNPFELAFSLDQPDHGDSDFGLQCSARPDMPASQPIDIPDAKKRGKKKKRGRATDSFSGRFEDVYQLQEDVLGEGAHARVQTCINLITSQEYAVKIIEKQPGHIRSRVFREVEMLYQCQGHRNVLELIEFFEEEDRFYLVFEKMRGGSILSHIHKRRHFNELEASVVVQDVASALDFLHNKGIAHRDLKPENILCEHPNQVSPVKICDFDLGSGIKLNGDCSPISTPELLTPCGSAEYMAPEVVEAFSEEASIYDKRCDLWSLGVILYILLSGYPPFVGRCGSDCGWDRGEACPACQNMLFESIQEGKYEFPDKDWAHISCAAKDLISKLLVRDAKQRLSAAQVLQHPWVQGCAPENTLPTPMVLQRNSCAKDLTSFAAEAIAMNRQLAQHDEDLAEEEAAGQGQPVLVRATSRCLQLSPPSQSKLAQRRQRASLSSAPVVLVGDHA

[9] = target: MAP kinase-interacting serine/threonine-protein kinase 2 (Homo sapiens) (UniProt Q9HBH9); settings: at 1 µM
[10] = target: Serine/threonine-protein kinase MARK2 (Homo sapiens) (UniProt Q7KZI7); settings: at 0.1 µM
Serine/threonine-protein kinase MARK2 (Homo sapiens), sequence (Q7KZI7 whole entry, the tested form may be a part): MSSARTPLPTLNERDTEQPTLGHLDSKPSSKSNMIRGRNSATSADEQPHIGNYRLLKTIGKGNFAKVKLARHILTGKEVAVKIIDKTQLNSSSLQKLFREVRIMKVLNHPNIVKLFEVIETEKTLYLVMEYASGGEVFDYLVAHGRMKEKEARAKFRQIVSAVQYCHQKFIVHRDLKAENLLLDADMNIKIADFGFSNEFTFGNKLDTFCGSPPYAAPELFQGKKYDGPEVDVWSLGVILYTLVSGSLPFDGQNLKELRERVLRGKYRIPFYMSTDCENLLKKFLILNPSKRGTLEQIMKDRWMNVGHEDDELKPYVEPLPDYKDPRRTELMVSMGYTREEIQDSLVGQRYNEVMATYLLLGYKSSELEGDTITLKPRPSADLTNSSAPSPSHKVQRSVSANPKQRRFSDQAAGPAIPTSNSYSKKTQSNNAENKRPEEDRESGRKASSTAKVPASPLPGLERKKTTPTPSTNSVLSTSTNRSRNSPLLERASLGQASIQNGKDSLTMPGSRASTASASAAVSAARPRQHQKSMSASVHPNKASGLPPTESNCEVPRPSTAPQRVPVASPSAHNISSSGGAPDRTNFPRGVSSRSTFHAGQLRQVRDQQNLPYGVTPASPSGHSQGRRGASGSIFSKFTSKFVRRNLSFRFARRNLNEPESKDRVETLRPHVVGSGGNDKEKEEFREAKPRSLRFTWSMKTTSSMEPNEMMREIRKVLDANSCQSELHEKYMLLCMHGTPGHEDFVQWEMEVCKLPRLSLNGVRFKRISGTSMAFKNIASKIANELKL

[11] = target: Serine/threonine-protein kinase MARK2 (Homo sapiens) (UniProt Q7KZI7); settings: at 1 µM
[12] = target: PAS domain-containing serine/threonine-protein kinase (Homo sapiens) (UniProt Q96RG2); settings: at 0.1 µM
PAS domain-containing serine/threonine-protein kinase (Homo sapiens), sequence (Q96RG2 whole entry, the tested form may be a part, canonical isoform): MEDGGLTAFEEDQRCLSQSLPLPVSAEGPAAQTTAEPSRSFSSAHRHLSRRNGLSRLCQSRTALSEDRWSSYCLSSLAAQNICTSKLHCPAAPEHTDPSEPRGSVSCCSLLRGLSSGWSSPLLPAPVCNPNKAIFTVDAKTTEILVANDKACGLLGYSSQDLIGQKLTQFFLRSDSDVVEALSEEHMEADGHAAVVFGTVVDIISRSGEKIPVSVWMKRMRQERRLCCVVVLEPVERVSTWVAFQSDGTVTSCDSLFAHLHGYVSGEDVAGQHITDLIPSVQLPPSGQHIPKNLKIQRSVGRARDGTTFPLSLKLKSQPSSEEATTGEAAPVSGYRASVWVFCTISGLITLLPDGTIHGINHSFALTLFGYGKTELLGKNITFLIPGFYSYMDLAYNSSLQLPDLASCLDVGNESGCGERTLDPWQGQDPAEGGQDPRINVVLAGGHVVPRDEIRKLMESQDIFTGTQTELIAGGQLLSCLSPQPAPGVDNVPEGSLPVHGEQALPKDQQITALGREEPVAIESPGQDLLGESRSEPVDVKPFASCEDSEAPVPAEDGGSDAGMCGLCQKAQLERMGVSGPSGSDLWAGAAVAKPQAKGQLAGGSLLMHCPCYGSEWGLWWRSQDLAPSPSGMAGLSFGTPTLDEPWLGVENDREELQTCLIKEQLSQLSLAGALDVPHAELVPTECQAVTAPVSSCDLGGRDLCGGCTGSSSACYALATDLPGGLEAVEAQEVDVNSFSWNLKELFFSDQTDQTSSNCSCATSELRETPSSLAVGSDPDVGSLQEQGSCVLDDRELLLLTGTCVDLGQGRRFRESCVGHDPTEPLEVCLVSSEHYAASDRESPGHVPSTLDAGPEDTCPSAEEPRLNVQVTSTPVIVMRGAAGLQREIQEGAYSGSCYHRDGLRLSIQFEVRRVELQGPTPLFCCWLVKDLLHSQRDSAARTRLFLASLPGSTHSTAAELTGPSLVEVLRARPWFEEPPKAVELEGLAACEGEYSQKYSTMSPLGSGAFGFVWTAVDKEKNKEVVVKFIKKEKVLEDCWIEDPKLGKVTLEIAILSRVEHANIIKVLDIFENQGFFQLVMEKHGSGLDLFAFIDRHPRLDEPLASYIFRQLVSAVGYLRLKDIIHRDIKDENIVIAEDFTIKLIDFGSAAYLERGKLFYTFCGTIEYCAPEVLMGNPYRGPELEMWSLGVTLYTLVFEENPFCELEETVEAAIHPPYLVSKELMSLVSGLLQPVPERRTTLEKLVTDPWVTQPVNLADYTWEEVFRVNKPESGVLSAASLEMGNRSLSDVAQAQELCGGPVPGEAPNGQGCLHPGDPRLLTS

[13] = target: PAS domain-containing serine/threonine-protein kinase (Homo sapiens) (UniProt Q96RG2); settings: at 1 µM
[14] = target: Phosphorylase b kinase gamma catalytic chain, skeletal muscle/heart isoform (Homo sapiens) (UniProt Q16816); settings: at 0.1 µM
Phosphorylase b kinase gamma catalytic chain, skeletal muscle/heart isoform (Homo sapiens), sequence (Q16816 whole entry, looked up, canonical isoform): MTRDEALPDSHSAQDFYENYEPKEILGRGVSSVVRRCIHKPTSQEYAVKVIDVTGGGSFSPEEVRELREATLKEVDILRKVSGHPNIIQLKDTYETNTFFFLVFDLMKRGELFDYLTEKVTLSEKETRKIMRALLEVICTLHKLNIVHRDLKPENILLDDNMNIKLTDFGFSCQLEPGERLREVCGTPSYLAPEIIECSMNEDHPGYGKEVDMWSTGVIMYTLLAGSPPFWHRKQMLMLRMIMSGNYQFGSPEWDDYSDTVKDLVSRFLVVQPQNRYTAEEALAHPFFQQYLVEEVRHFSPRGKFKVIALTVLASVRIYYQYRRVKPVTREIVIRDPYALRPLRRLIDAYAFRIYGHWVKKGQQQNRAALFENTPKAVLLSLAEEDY

[15] = target: Phosphorylase b kinase gamma catalytic chain, skeletal muscle/heart isoform (Homo sapiens) (UniProt Q16816); settings: at 1 µM
[16] = target: T2, Phosphorylase b kinase gamma catalytic chain, liver/testis isoform (Homo sapiens) (UniProt P15735); settings: at 0.1 µM
T2 sequence (whole entry): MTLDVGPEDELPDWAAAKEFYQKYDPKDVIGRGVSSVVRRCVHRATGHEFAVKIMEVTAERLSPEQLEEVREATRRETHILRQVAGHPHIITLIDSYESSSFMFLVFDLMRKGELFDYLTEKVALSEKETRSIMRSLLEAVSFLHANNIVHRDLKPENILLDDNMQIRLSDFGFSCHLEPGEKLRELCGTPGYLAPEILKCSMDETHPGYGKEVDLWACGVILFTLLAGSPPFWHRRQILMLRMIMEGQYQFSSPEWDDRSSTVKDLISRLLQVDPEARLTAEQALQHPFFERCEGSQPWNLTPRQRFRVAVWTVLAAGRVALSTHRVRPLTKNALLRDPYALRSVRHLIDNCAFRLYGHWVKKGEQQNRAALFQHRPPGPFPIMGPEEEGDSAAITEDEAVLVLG

[17] = target: T2, Phosphorylase b kinase gamma catalytic chain, liver/testis isoform (Homo sapiens); settings: at 1 µM
[18] = target: Serine/threonine-protein kinase pim-1 (Homo sapiens) (UniProt P11309); settings: at 0.1 µM
Serine/threonine-protein kinase pim-1 (Homo sapiens), sequence (P11309 whole entry, looked up): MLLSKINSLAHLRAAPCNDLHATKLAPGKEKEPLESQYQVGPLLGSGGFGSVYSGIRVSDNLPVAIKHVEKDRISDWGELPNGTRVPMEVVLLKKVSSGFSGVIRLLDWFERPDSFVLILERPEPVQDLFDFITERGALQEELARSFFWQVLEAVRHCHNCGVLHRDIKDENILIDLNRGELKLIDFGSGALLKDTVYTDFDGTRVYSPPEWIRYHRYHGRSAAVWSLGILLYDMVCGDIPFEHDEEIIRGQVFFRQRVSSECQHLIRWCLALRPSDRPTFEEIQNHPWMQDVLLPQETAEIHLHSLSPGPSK

[19] = target: Serine/threonine-protein kinase pim-1 (Homo sapiens) (UniProt P11309); settings: at 1 µM
[20] = target: Serine/threonine-protein kinase pim-2 (Homo sapiens) (UniProt Q9P1W9); settings: at 0.1 µM;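 note: reported value is the mean percent inhibition of PIM2, measured in the GSK PKIS kinase inhibitor set screen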
Serine/threonine-protein kinase pim-2 (Homo sapiens), sequence (Q9P1W9 whole entry, looked up): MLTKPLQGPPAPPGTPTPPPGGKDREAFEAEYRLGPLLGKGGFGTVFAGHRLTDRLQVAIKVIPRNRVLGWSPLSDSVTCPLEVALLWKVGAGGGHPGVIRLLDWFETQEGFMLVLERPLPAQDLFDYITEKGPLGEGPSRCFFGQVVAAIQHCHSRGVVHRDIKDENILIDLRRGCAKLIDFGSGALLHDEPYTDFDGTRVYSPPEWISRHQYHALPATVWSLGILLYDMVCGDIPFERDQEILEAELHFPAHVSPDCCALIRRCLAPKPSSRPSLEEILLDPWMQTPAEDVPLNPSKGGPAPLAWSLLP

MAP/microtubule affinity-regulating kinase 3 (Homo sapiens), sequence (P27448 whole entry, looked up): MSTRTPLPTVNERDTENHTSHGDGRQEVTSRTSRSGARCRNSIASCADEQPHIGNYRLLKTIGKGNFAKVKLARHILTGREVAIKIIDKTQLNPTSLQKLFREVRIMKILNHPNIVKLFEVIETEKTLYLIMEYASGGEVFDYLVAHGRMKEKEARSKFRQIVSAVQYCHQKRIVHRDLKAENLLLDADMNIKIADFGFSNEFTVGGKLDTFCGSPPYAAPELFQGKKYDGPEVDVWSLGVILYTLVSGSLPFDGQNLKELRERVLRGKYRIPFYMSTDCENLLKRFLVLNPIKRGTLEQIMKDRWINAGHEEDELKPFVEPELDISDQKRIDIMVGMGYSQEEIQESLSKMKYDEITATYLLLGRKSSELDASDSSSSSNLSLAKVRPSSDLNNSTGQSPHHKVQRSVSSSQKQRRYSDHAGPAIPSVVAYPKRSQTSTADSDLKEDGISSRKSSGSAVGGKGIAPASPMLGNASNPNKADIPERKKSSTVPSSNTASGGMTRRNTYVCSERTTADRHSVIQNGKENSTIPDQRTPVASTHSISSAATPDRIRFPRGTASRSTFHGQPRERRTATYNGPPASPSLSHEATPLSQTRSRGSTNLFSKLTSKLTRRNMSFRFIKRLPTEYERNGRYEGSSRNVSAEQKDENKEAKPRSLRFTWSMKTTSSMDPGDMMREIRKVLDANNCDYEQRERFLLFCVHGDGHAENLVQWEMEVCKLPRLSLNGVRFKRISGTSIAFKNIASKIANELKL

| Structure (SMILES) | inhibition [1] [%] | inhibition [2] [%] | inhibition [3] [%] | inhibition [4] [%] | inhibition [5] [%] | inhibition [6] [%] | inhibition [7] [%] | inhibition [8] [%] | inhibition [9] [%] | inhibition [10] [%] | inhibition [11] [%] | inhibition [12] [%] | inhibition [13] [%] | inhibition [14] [%] | inhibition [15] [%] | inhibition [16] [%] | inhibition [17] [%] | inhibition [18] [%] | inhibition [19] [%] | inhibition [20] [%] |
| --- | --- | --- | --- | --- | --- | --- | --- | --- | --- | --- | --- | --- | --- | --- | --- | --- | --- | --- | --- | --- |
| CCn1c(-c2nonc2N)nc2c(N3CCCC3)nccc21 | -0.19 | 2.01 | 3.21 | 0.66 | 6.1 | -0.54 | 5.25 | -1.08 | 1.33 | 2.95 | 3.46 | -0.88 | -1.38 | 3.74 | -1.02 | -3.65 | -3.95 | 0.8 | 1.03 | -0.33 |
| COc1cc2ncn(-c3cc(O[C@@H](C)c4ccccc4Cl)c(C(N)=O)s3)c2cc1OC | 8.06 | 2.88 | 7.69 | 4.41 | 9.71 | 1.25 | 2.74 | -0.9 | 7.84 | 1.49 | 5.29 | 0.19 | 1.28 | 5.83 | 8.24 | 6.55 | 6.6 | -0.02 | 1.8 | -0.11 |
| NC(=O)c1ccc(-c2nc(-c3ccccn3)c(-c3ccc4c(c3)OCO4)[nH]2)cc1 | 11 | 1.03 | 0.93 | 2.76 | 2.1 | 1.26 | 5.1 | 1.27 | 3.13 | -0.01 | -0.45 | 0.34 | 1.31 | 2.92 | 4.79 | 3.32 | 3.73 | -0.68 | 0.92 | 0.03 |
| NS(=O)(=O)c1cccc(-c2ccc3c(NC(=O)C4CC4)n[nH]c3c2)c1 | 3.86 | 1.62 | 6.55 | 0.79 | 3.48 | -0.26 | 7.26 | -1.27 | 1.02 | 0.51 | 4.42 | -1.09 | -1.37 | 2.99 | 2.11 | -4.36 | -2.76 | -0.14 | 1.01 | 0.46 |
| COc1cc2ncn(-c3cc(OCc4ccccc4Cl)c(C(N)=O)s3)c2cc1OC | 9.99 | 1.66 | 9.04 | 2.05 | 8.87 | 0.61 | 7.42 | 1.58 | 7.9 | 0.69 | 6.01 | -0.4 | -0.88 | 3.72 | 5.84 | -0.8 | 1.21 | 0.77 | 2.71 | 1.11 |
| CCCN1CCC(Oc2cc(Nc3nc(Nc4cccc(F)c4C(N)=O)c4cc[nH]c4n3)c(OC)cc2Cl)CC1 | 1.93 | -0.13 | 2.83 | 1.25 | 21.2 | 1.13 | 3.91 | 0.85 | 0.99 | -0.3 | 1.3 | 0.73 | 1.6 | 1.4 | 24.2 | -0.41 | 0.31 | 4.08 | 25.4 | 0.5 |
| Cn1cc(C=C2C(=O)Nc3cccnc32)c2ccccc21 | 7.16 | 1.67 | 6.49 | 4.43 | 23.5 | 3.06 | 15.5 | 1.53 | 15.3 | 1.17 | 5.73 | -0.07 | -2.27 | 4.46 | 20.8 | 2.23 | 2.8 | 1.3 | 10.4 | 0.38 |
| CCn1c(-c2nonc2N)nc2c(C#CC(C)(C)O)nc(OC[C@@H](N)c3ccccc3)cc21 | 28.1 | 1.28 | 16.9 | 0.84 | 27.5 | -0.06 | 4.44 | 0.08 | 3.19 | 1.17 | 13.6 | 0.65 | 16 | 0.84 | 4.71 | -2.07 | -2.54 | 1.15 | 3.59 | 0.23 |
| Cc1cccc(-c2n[nH]cc2-c2ccc3ncccc3n2)n1 | 0.24 | -0.19 | -0.68 | 1.01 | 4.06 | 0.44 | 2.25 | 0.2 | 3.14 | -0.96 | -0.03 | -0.24 | 1.18 | 1.19 | 2.02 | -0.65 | -0.32 | -0.24 | 0.02 | 0.22 |
| Nc1ncnc2occ(-c3ccc(NC(=O)Nc4cc(C(F)(F)F)cc(C(F)(F)F)c4)cc3)c12 | 2.35 | 1.32 | 1.47 | 0.21 |  | 3.24 | 12.2 | 0.38 | 7.49 | -1.98 | 0.58 | 0.36 | -1.29 | 1.04 | 2.55 | 1.7 | -1.63 | 0.69 | 0.66 | 0.17 |
| Cc1nn(C)c2cc(N(C)c3ccnc(Nc4cccc(S(N)(=O)=O)c4)n3)ccc12 | -2.37 | 1.36 | 0.82 | 4.84 | 5 | 1.93 | 6.83 | 2.38 | 7.27 | -0.09 | 1.25 | -0.56 | -0.33 | 3.53 | 8.04 | 2.44 | 2.5 | 1.18 | 0.82 | 0.22 |
| CCc1cccc(NC(=O)Nc2ccc(Oc3ccc4nc(NC(=O)OC)[nH]c4c3)cc2)c1 | 3.47 | -0.22 | -1.15 | -0.95 | 2.29 | 5.71 | 15.8 | 4.24 | 12.2 | 2.55 | -0.89 | 1.41 | 1.44 | -0.84 | 2.94 | 3.07 | 3.57 | 1.27 | 0.49 | -0.87 |
| CC1=C(C(=O)Nc2ccc3[nH]ncc3c2)C(c2ccc3ccccc3c2)CC(=O)N1 (centres undefined) | 4.13 | 0.19 | 1.73 | 3.7 | 6.22 | 3.03 | 5.77 | 1.21 | 3.81 | -0.71 | 0.34 | -0.4 | -1.53 | 2.21 | 1.29 | 2.37 | 1.22 | 0.24 | -0.93 | 0.51 |
